Shiga inhibitor: inhibitors of Shiga toxin in Vero cells; Vero cells, Shiga toxin protein synthesis inhibition reporter; inhibition, % at 38.7 µM; hit rate 9.2% among 290,000; in the data active = inhibition mostly above about 28%, no sharp cut-off; inactive = mostly below about 43%
Sm TGR inh: blocks Schistosoma mansoni thioredoxin glutathione reductase | Q962Y6 | purified TGR, DTNB reduction, TNB absorbance 405 nm | Potency, µM (doses to about 114 µM), most hits filed as inhibitors | hit rate 3% among 360,000; note: nearly all actives have a fitted effect of over 60% in size
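TGR 20 nM + NADPH 100 uM (dispensed conc.), cpd preinc 15 min RT; start with NADPH (500 uM addition) then DTNB (15 mM addition). Kinetic TNB absorbance, 405 nm filter. Four-parameter Hill fit across titration.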
NS1 function inh: blocks influenza NS1 protein function; hit rate 0.4% among 270,000; AID 2326; Potency, µM (doses to about 46.1 µM); calls by dose curve; note: actives are rising curves; nearly all actives have a fitted effect of over 50% in size
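In this qHTS, NS1 from influenza A is expressed in budding yeast, where it slows growth. Cells are switched from glucose to 2% galactose medium (pH 6.0, -URA), treated with compound, and growth recovery is read at OD600.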
Pf growth 96h: P. falciparum growth inhibition at 96 hour, primary screen for plastid delayed-death inhibitors. P. falciparum luciferase reporter growth, 96 h. Potency, µM (highest dose often 28.7 µM), most hits filed as inhibitors. hit rate 6.9% among 320,000. AID 504834
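Infected RBCs, 2% Hct / 0.05% parasitemia final; luciferase-reporter P. falciparum; cpd 96 h, 37 C, 5% CO2; luciferase detection reagent; luminescence.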
Pf growth 48h: inhibits P. falciparum growth in the first generation, 48 h. P. falciparum luciferase growth in erythrocytes, 48 h. Potency, µM (series often up to 28.7 µM), hits mostly inhibitors. hit rate 5.9% among 310,000. AID 504832
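Here the parasites carry a stable luciferase gene and grow inside erythrocytes in Albumax-based RPMI medium with compound for one erythrocytic cycle. Activity is scored as loss of luminescent signal.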
Cycloheximide cs: affects cycloheximide protein synthesis inhibition readout, counter-screen; max response, %; cell reporter, cycloheximide protein synthesis inhibition counterscreen; hit rate 12% among 300,000; in the data active = max response mostly above about 13%, no sharp cut-off; inactive = mostly below about 14%; note: read at 38.3 µM for the half of the compounds with a filed dose
Large screens that a line does not name were inactive. Only some compounds are listed: those with a hit (about 21% of all), similar ones and a draw of the others. Unless noted, calls come from the whole dose curve; as a rule, active = well fitted curve in the direction sought with a large enough effect; inconclusive = small, poorly fitted or top-dose-only effect, or another doubt; inactive = no such curve, though single readings can be large; an effect the other way counts as inactive or inconclusive.

Cc1ccc(-c2nnc(Nc3ccc(CC(N)=O)cc3)c3ccccc23)cc1S(N)(=O)=O	none
COc1ccc(Cn2ccc3nc(C)c(C(=O)Nc4cc(C)cc(C)c4)cc3c2=O)cc1	none (no result: Shiga inhibitor, NS1 function inh, Pf growth 96h, Pf growth 48h, Cycloheximide cs)
COc1ccc(Cc2nc(-c3cccs3)no2)cc1OC	Cycloheximide cs 24 (no result: Pf growth 48h)
O=C1NC2(CCCCCC2)C(=O)N1Cc1ccccc1F	none
CCn1c(=O)c2cc(C(=O)N(C)c3cc(C)ccc3OC)sc2c2ccccc21	Pf growth 96h inconclusive, Pf growth 48h 13µM
Oc1cc2c(cc1C(c1ccc(Br)cc1)N1CCCC1)OCO2 (centres undefined)	Sm TGR inh 0.71µM
O=C(NCCn1ccc2ccccc21)c1ccc(S(=O)(=O)N2CCCCC2)cc1	NS1 function inh inconclusive, Pf growth 96h inconclusive, Pf growth 48h 12µM
Oc1ccc[n+](CCCCC[n+]2cccc(O)c2)c1	none
CC(=O)c1cccc(NC(=O)C(OC(=O)c2cccc(S(=O)(=O)N(C)c3ccccc3)c2)c2ccccc2)c1 (centres undefined)	NS1 function inh inconclusive
CCc1ccc(OCCOCC(O)CNC(C)CC)cc1 (centres undefined)	none
CCOC(=O)N1CCN(C(=O)c2cc(-c3ccc(OCC)cc3)nc3ccccc23)CC1	Shiga inhibitor 66, Pf growth 96h 3.7µM, Cycloheximide cs 37
O=c1c(Cc2c(F)cccc2Cl)c(O)ccn1C1CCCCCC1	Pf growth 48h inconclusive
CCn1cnc2c1c(=O)n(CC(=O)Nc1cc(C)on1)c(=O)n2Cc1ccccc1	Pf growth 96h inconclusive, Pf growth 48h inconclusive
COC(=O)/C(C#N)=C/N(C)C	Pf growth 48h 2.3µM
N#Cc1c(SCC(=O)Nc2ccc(Cl)cc2Cl)sc2c(O)cc(=O)[nH]c12	Pf growth 48h 2.94µM
COc1cccc(-c2nc3ccccc3c(=O)o2)c1	Cycloheximide cs 19 (no result: Pf growth 96h, Pf growth 48h)
COc1ccc(/C=N/Nc2nc(N3CCCCC3)nc(N3CCCCC3)n2)cc1[N+](=O)[O-]	Pf growth 48h inconclusive
O=C(O)c1cccc(Cn2c(Cl)c(/C=N/NC(=O)c3ccc(O)cc3)sc2=O)c1	Sm TGR inh 31.6µM
COc1cc(OC)c(NC(=O)c2ccc(-n3cnc4cccnc43)cc2)cc1Cl	none (no result: Shiga inhibitor, NS1 function inh, Pf growth 96h, Pf growth 48h, Cycloheximide cs)
Cc1ccc(NC(=O)COC(=O)CSC(=S)N2CCOCC2)cc1	Pf growth 96h inconclusive, Cycloheximide cs 27
CCOc1ccc2nc(SCC(=O)NCc3ccccc3OC)[nH]c2c1	Pf growth 96h inconclusive
CCN1CCN(c2ccc(NC(=O)c3ccc(C#N)cc3F)cc2Cl)CC1	Pf growth 48h inconclusive (no result: NS1 function inh)
Cc1ccc(NC(=O)c2cc3cccc([N+](=O)[O-])c3[nH]2)cc1	Shiga inhibitor 84, Cycloheximide cs 46
CCOC(=O)N1CCc2c(sc(NCc3cccc(F)c3)c2C(=O)Nc2ccc(OC)cc2)C1	none (no result: Shiga inhibitor, NS1 function inh, Pf growth 96h, Pf growth 48h, Cycloheximide cs)
CC1Cn2c(C(=O)NCc3ccccc3Cl)cc3cccc(c32)S1 (centres undefined)	none (no result: Shiga inhibitor, NS1 function inh, Pf growth 96h, Pf growth 48h, Cycloheximide cs)
COc1ccc(C(=O)NC(=S)Nc2nc(C)cc(C)n2)cc1Br	Pf growth 96h inconclusive, Cycloheximide cs 21
COc1cc(OC)c(N(C)S(=O)(=O)c2cccc(C(=O)OCC(=O)NCc3ccco3)c2)cc1Cl	Pf growth 96h inconclusive, Pf growth 48h inconclusive, Cycloheximide cs 21.4 (no result: NS1 function inh)
COc1cc(CN2CCNC(=O)C2CC(=O)NCCCC2CCCC2)cc(OC)c1 (centres undefined)	Sm TGR inh inconclusive
COC(=O)c1sccc1NC(=O)Nc1ccc(C)c(C)c1	Shiga inhibitor 72.3, Cycloheximide cs 41.4
COc1ccc(NC(=O)CN(C)C(=O)c2ccc(C)s2)cc1	none
NNC(=O)c1sc(-c2ccc(Cl)cc2)cc1N	Shiga inhibitor 66, Cycloheximide cs 45 (no result: NS1 function inh)
Cc1ccc(OC(C)C(=O)N2CCCc3ccccc32)cc1 (centres undefined)	Pf growth 96h inconclusive (no result: Pf growth 48h)
Cc1cccc(C(=O)NCC(=O)N2CCOCC2)c1	Cycloheximide cs 23
Cc1cc(NC(=O)CCC(=O)N(c2ccccc2)C(C)C(=O)NC2CCCC2)no1 (centres undefined)	none
O=C/C(=C\Nc1ccc(C(=O)N2CCOCC2)cc1)c1nc2ccccc2o1	none (no result: NS1 function inh)
COc1cccc(NC(=O)c2ccccc2Br)c1	Cycloheximide cs 28 (no result: Shiga inhibitor)
COc1ccccc1/C=C/CN1CCN(Cc2ccc(C)o2)C(CCO)C1 (centres undefined)	Sm TGR inh 45µM, Pf growth 96h inconclusive, Pf growth 48h inconclusive
CCOc1ccc(NC(=O)CN(C)C(=O)c2n[nH]c(=O)c3ccccc23)cc1OCC	Pf growth 48h inconclusive (no result: Shiga inhibitor, NS1 function inh, Cycloheximide cs)

High-throughput results as filed in PubChem.
